FMDV inh: antivirals against foot and mouth disease virus; FMDV antiviral cell-based qHTS; Potency, µM (doses to about 57.9 µM), for the others: at the highest dose activity change, negative = inhibition, most hits filed as inhibitors; 410,000 compounds, 1.2% hits; calls by dose curve; tested in HEK293T cells; also: read-out not given here; potency is read from the fitted curve at half-maximal effect; nearly all actives have a fitted effect of over 45% in size
MARV entry inh: inhibitors of Marburg virus binding or cell entry; Marburg virus pseudotyped entry inhibition, cell reporter; Potency, µM (doses to about 37.8 µM), inactives show top-dose activity change, negative = inhibition, most hits filed as inhibitors; 300,000 compounds, 1.8% hits; AID 540276; calls by dose curve; tested in HEK293 cells; also: potency is read from the fitted curve at half-maximal effect
HCMV inh: human cytomegalovirus inhibition; HFF cells, HCMV-luciferase reporter, 72 h; active compounds read low; activity change, negative = inhibition, % at 57.5 µM; 410,000 compounds, 4.5% hits; AID 1259415; in the data active = activity change below about -60%; inconclusive = no clear call, values can overlap the other calls; inactive = above about -39%
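After 16 h attachment at 37C, HFF cells received test compound and HCMV-luciferase (1 PFU/cell); reporter luminescence read 72 h later, data normalized against buffer-only and known inhibitor Salinomycin.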
HCV inhibitor: inhibitors of hepatitis C virus infection; Huh7.5.1 HCVcc-Cre infection, luciferase reporter, 44 h; AID 651820; Potency, µM (top dose mostly 41.8 µM), without a hit: top-dose activity change, negative = inhibition, hits mostly inhibitors; 340,000 compounds, 3.4% hits; active = well fitted inhibition curve with a large enough effect; inconclusive = small, poorly fitted or top-dose-only effect, or another doubt; inactive = no such curve, though single readings can be large or run the other way; also: potency is read from the fitted curve at half-maximal effect
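Whole-lifecycle infectious HCVcc-Cre system; cells 1,000/well, compound then virus (~0.5 moi) added 4 h after plating, 44 h culture. Luciferase read 15 sec following 15 min substrate incubation, room temp.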
Lassa entry inh: inhibitors of Lassa virus binding or cell entry. Lassa virus pseudotype entry inhibition, cell reporter. Potency, µM (series often up to 37.9 µM), inactives show at the highest dose activity change, negative = inhibition, actives largely listed as inhibitors. 300,000 compounds, 1.2% hits. AID 540256; calls by dose curve; tested in HEK293 cells; also: potency is read from the fitted curve at half-maximal effect; nearly all actives have a fitted effect of over 50% in size
* hit, by the source's call; u = inconclusive; x = no result shown; [ ] = another dose, or the depositor's remark. Sampled rows, rich in hits. Any-hit rate of the full collection: about 7.9%. % is scaled to controls: 0 for no effect and ±100 for the full control effect.

SMILES	FMDV inh	MARV entry inh	HCMV inh	HCV inhibitor	Lassa entry inh
C/C(N)=C(/C#N)C(=O)CSc1nnc(-c2ccccc2)n1C	32%	u	-2	21%	11%
CCOc1c(Cl)cc(CNCC(C)C)cc1Cl	-24%	-1%	-12	25%	15%
COc1c(O)ccc(/C=C(\C#N)c2nc3ccccc3[nH]2)c1[N+](=O)[O-]	-7%	-5%	-23	-2%	18%
COc1ccc(NC(=O)NCCn2nnc3cc(S(=O)(=O)N(C)C)ccc32)cc1	2%	x	6	x	-19%[46.1 µM]
CC1=C(C(=O)N(C(C)C)C(C)C)CC(CC(=O)NCCc2ccccn2)C(=O)N1CCCN1CCCC1=O (stereo not given)	-8%	x	19	x	x
O=C(C[n+]1cccc(CO)c1)Nc1nc2ccccc2s1	0%	x	41	9%	x
CCOC(=O)c1c(NC(=O)CSc2nc3ccc(C)cc3[nH]2)sc2c1CC(C)(C)NC2(C)C	-23%	u	-20	6.3µM*	10µM*
COC(=O)NC(c1ccc2c(c1)OCO2)C(C(=O)OC)C(=O)OC (stereo not given)	x	25%[14.2 µM]	x	x	x
CC(C)c1ccc(N2C(=O)CS(=O)(=O)C23C(=O)N(Cc2cccc(F)c2)c2ccccc23)cc1 (stereo not given)	-20%	x	-26	x	-27%[46.1 µM]
CC(=O)/C(C#N)=C1\NC(=O)C(Cc2cc(Cl)ccc2Cl)S1 (stereo not given)	9%	x	-89*	-8%	x
Cc1ccc(NS(=O)(=O)c2ccccc2)c2c1CC(C)(C)O2	12%	u	-16	10µM*	u
COc1ccc(-n2ncc3c(N4CCN(c5cccc(C)c5)C(C)C4)ncnc32)cc1 (stereo not given)	20µM*	x	-66*	x	u
CCn1c(CC(=O)Nc2ccc(Cl)c(Cl)c2)nnc1SCc1ccc(Cl)cc1	-22%	-1%	-100*	9%	24%
CC1(C(=O)N2CCN(c3ccc([N+](=O)[O-])cc3)CC2)CC1(Cl)Cl (stereo not given)	20µM*	x	u	11µM*	x
Cc1cc(NC(=O)c2ccc([N+](=O)[O-])cc2Cl)ccc1NC(=O)c1ccco1	2%	25%	32	7.9µM*	-3%
CC(C)(CNC(=O)c1sc2cc(F)ccc2c1Cl)N1CCOCC1	-5%	5%	u	11µM*	13%
CCCCCc1c(-c2ccc(Cl)cc2)ncn1CCc1ccccc1OC	-1%	x	-75*	x	x
O=C1/C(=C\c2ccc(Cl)c(Cl)c2)CN(C(=O)CCN2CCOCC2)C/C1=C/c1ccc(Cl)c(Cl)c1	3.2µM*	u	-102*	u	u
COc1ccc(NC(=O)CCc2nc(C3=CCN(Cc4cccc(Cl)c4)CC3)no2)c(OC)c1	u	x	-9	x	18%[46.1 µM]
Cc1ccc(Cn2cc(CN(C)C3CN(Cc4cn(Cc5ccc(C)cc5)nn4)S(=O)(=O)C3)nn2)cc1 (stereo not given)	0%	x	-25	x	x
CCOC(=O)c1sc2nc(C)nc(NCc3ccc(Cl)cc3)c2c1C	u	-20%	-68*	u	u
COc1ccc(C2CC(c3ccc(Cl)cc3)=NN2C(C)=O)cc1 (stereo not given)	19%	-24%	56	u	-18%
COc1ccccc1-n1c(CNC(=O)c2ccc(S(=O)(=O)N3CCCCC3)cc2)n[nH]c1=S	-12%	27%	-70*	17%	1%
CN(C)c1ccc(/C=C2/C(=N\O)C3CCN2CC3)cc1	9%	5%[46.1 µM]	-98*	-14%	5%[46.1 µM]
Cc1ccc(NC(=O)[C@H](C)NC(=O)C2CCN(C(=O)[C@@H](N)CC(C)C)CC2)cc1	-5%	x	27	9%	x
SMILES	FMDV inh	MARV entry inh	HCMV inh	HCV inhibitor	Lassa entry inh
COc1ccccc1OCC(=O)Nc1ccc(NC(=O)COc2ccccc2OC)cc1	-25%	u	30	u	5%[46.1 µM]
O=C(NC1CCSc2ccccc21)c1c(F)cccc1Cl (stereo not given)	-8%	-7%[46.1 µM]	-6	-3%	-5%[46.1 µM]
COc1cccc(CSc2nc3n(n2)C(c2cccc(F)c2)C(C(=O)Nc2ccccc2C)=C(C)N3)c1 (stereo not given)	-15%	x	6	x	39%[46.1 µM]
COc1ccc(N2CC(C(=O)OCC(=O)Nc3cccc(C)c3C)CC2=O)cc1 (stereo not given)	10%	5%[46.1 µM]	6	7%	-3%
O=S(=O)(c1ccc2ccccc2c1)N1CCN=C1SCc1cccnc1	-6%	x	-17	19%	x
Cc1ccccc1CNC(=O)c1ccccc1N(C)S(=O)(=O)c1ccccc1	7%	u	30	-11%	-29%
COc1cccc(N2CCN(C(=O)C3Cc4ccccc4N3C(C)=O)CC2)c1 (stereo not given)	-5%	x	19	x	-23%[46.1 µM]
CCOc1ccc(CN2CCc3nc(N4CCN(c5ccccc5OC)CC4)ncc3C2)cc1OC	20µM*	x	u	x	u
COc1cc([C@@H]2c3cc4c(cc3[C@@H](O[C@@H]3O[C@@H]5CO[C@@H](C)O[C@H]5[C@H](O)[C@H]3O)[C@H]3COC(=O)[C@H]23)OCO4)cc(OC)c1O	0%	x	-99*	u	x
CNC(=O)c1c2c(nc3ccc(Br)cc13)CCCC2	-25%	-8%[46.1 µM]	-1	25µM*	u
CCNC(=S)Nc1cccc([N+](=O)[O-])c1	x	-10%	x	5%	7%
Cc1ccc(CNc2nc(NCc3ccccc3)nc3ccsc23)c(C)c1	u	x	-63*	x	x
NC(=O)COC(=O)c1ccc(-c2ccc(O)cc2)cc1	0%	x	0	4%	x
CS(=O)(=O)c1ccc(Cl)c(NC(=O)CNC(=O)c2ccc3c(c2)OCO3)c1	9%	0%[46.1 µM]	-61*	7%	-27%[46.1 µM]
O=C(CN1C2CCCC1CC(NC(=O)C1CCCCC1)C2)Nc1ccccc1C(F)(F)F (stereo not given)	u	u	-33	10µM*	u
COc1ccc(C(=O)/C=C2\C(=O)Nc3ccc(Br)cc32)cc1	-25%	u	18	-42%	-7%
COC(=O)c1c(NC(=O)c2c(OC)cccc2OC)sc2c1CCCC2	-15%	x	-31	x	25%[46.1 µM]
COc1ccc([C@@H]2[C@@H]3C(=O)N(C(C)(C)C)C(=O)[C@@H]3[C@]3(C)C(=O)N(c4cccc(Cl)c4)C(=O)N23)cc1	2%	x	-71*	5%	x
COC(=O)[C@@H]1CC[C@H](C)[C@@H](c2ccc(C)cc2)N1C(=O)c1ccc(C=NOC[C@@H](O)[C@H]2O[C@@H]3OC(C)(C)O[C@H]3[C@@H]2O)cc1	x	28%[14.2 µM]	x	x	10%[14.3 µM]
C=CCOc1ccc(Br)cc1/C=C1/SC(=Nc2ccc(C(=O)O)cc2)NC1=O	2%	x	-15	7%	x
CCOC(=O)c1c(-c2ccc(F)cc2)csc1NC(=O)C1CCCO1 (stereo not given)	-27%	-28%[46.1 µM]	-60*	-16%	-21%
COc1cc(CNC(C)c2ccccc2)cc(Cl)c1OCC(=O)Nc1ccccc1 (stereo not given)	u	x	-39	11µM*	x
CCn1c(CN2CCCCC2)nc2cc(NC(=O)COc3ccc([N+](=O)[O-])cc3)ccc21	u	-19%[46.1 µM]	-23	x	0%[46.1 µM]
CC1=C(c2cccc(Cl)c2)S(=O)(=O)NC1=NCc1ccccc1C	22%	-23%[46.1 µM]	-23	x	25%[46.1 µM]
O=C(CCCOc1ccc(Cl)cc1Cl)N/N=C/c1ccccc1	-8%	u	-25	-20%	u
Cc1sc(NC(=O)CCl)c(C(=O)c2ccccc2)c1C	u	2%	-23	u	u

Screening results: PubChem, National Center for Advancing Translational Sciences (NCATS)
